Compounds with a hit are over-represented: about 2.6% of the library has one in this group of screens.
SIAE primary: human SIAE inhibition, primary screen | Q9HAT2 | SIAE FP-Rh probe binding, fluorescence polarization | inhibition, % at 9.66 µM | 370,000 tested, 0.69% active | AID 1053197;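 active means inhibition above a cutoff: mean of compounds within the control limits plus 3 SD of those, cut at about 17% in these data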
PME-1 primary: blocks human protein phosphatase methylesterase 1 | recombinant PME-1, FP-Rh probe fluorescence polarization | inhibition, % at 5.9 µM | 320,000 tested, 0.53% active | AID 2130;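 active means inhibition above the campaign mean of all compounds plus 3 SD, cut at about 26% in these data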;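 further: competitive labeling of PME-1 active site by serine hydrolase directed probe; inhibitors block probe labeling so polarization falls and inhibition rises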
Fam108B counter: blocks mouse Fam108B hydrolase in RBBP9 counter-screen; 300,000 tested, 0.33% active; recombinant Fam108B, FP-Rh probe fluorescence polarization; inhibition, % at 9.51 µM;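 active means inhibition above the screen mean inhibition plus 3 SD, computed separately per campaign, cut at about 18% in these data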;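 further: inhibitors lower polarization as less probe binds the enzyme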
PRMT1 inh: PRMT1 (human) inhibition, primary screen | inhibition, % at 2.79 µM | 370,000 tested, 1.3% active | Q99873 | recombinant PRMT1, activity-based probe fluorescence polarization;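 active means inhibition above about 21% made by adding two undisclosed values, limit read from the data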
PAD4 FP inh: inhibitors of human PAD4 | recombinant PAD4, RCA probe fluorescence polarization | inhibition, % at 6.36 µM | 330,000 tested, 0.41% active | AID 485272;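 active means percent inhibition above a cutoff equal to the mean of all tested compounds plus 3 SD, cut at about 15% in these data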
Target sequence (Q9UM07 whole entry, looked up): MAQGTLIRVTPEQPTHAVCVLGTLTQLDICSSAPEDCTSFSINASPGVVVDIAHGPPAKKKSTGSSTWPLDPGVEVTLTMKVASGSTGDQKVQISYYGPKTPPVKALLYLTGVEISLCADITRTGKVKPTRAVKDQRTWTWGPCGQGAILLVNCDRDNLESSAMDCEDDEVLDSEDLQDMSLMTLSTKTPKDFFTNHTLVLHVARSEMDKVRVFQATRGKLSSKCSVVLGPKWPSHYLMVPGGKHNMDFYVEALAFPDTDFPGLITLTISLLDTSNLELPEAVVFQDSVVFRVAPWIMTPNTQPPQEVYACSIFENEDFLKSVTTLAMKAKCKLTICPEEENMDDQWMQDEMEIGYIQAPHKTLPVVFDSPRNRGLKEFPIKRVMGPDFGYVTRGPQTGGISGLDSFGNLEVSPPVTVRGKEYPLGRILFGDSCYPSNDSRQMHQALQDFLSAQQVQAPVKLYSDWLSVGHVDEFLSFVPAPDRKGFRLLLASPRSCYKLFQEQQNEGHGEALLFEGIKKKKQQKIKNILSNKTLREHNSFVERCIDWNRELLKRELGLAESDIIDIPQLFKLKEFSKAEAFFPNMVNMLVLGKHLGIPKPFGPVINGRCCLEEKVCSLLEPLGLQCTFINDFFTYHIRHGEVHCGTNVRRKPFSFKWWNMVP
TCR CD3 inh: human TCR-CD3 binding inhibition; 360,000 tested, 0.37% active; inhibition, % at 9.4 µM; TAMRA-labeled TCR probe fluorescence, biochemical; in the data active means inhibition above about 19%;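 further: recombinant mutant TCR 2C K166C tagged with TAMRA read by polarization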
PRMT1 inh conf: PRMT1 (human) inhibition, FP confirmation | shares compounds with PRMT1 inh | AID 687036 | 3,300 tested, 42% active | recombinant His-PRMT1, activity-based probe fluorescence polarization | inhibition, % at 2.79 µM;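 active means mean inhibition across replicates above the hit cutoff derived for the earlier primary screen, cut at about 22% in these data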
Large screens that a line does not name were inactive (follow-up assays come after a bar, where shown).

COC(=O)C[C@@H]1CC[C@H]2[C@H](COc3ccc(NC(=O)Nc4ccc(C#N)cc4)cc3C(=O)N2C)O1	none (no result: PME-1 primary, Fam108B counter, PAD4 FP inh, TCR CD3 inh)
O=C(Nc1nc(-c2ccco2)c(-c2ccco2)s1)C1CC(=O)N(c2ccc3c(c2)OCCO3)C1 (centres undefined)	PRMT1 inh 38 | PRMT1 inh conf inactive
CC(=O)Oc1cccc(N2C(=O)C3C4C=CC(C4=C(C)C)C3C2=O)c1 (centres undefined)	PRMT1 inh 64 | PRMT1 inh conf inactive
COC(=O)C(N)Cc1ccc(O)c(O)c1 (centres undefined)	none
CC(=O)Nc1ccc2c(O)cc(S(=O)(=O)O)cc2c1	none (no result: PME-1 primary, Fam108B counter, PAD4 FP inh)
CC(=O)Nc1ccc(/C=C2/Sc3ccccc3C2=O)cc1	none (no result: SIAE primary, PRMT1 inh, TCR CD3 inh)
CC(=O)OCCNc1cc(Sc2nc3ccccc3[nH]2)c2nonc2c1[N+](=O)[O-]	PRMT1 inh 92 | PRMT1 inh conf 52
CCOC(=O)c1c(-c2ccco2)csc1N	PRMT1 inh 25 | PRMT1 inh conf inactive
O=C(CSc1nnc(COc2ccc(Cl)cc2)n1Cc1ccco1)Nc1cccc2ccccc12	none (no result: PME-1 primary, Fam108B counter, PAD4 FP inh, TCR CD3 inh)
C=CCOC(=O)N1CCN(C(=O)c2ccc3c(c2)nc(C)n3C2CCCC2)CC1	none (no result: PME-1 primary, Fam108B counter, PAD4 FP inh, TCR CD3 inh)
O=C(SCC(O)C(O)CS)c1cccs1 (centres undefined)	PRMT1 inh 65.0 | PRMT1 inh conf 54.2
CN=C(c1ccco1)n1c(=S)nc(-c2ccco2)n(C)c1=S	PRMT1 inh 30 | PRMT1 inh conf 23
Cc1cccc(NC(=O)c2cc(-c3ccco3)nc3ccccc23)n1	PRMT1 inh 35 | PRMT1 inh conf inactive
O=C(COc1ccccc1)Nc1ccc(S(=O)(=O)Nc2ccccn2)cc1	PRMT1 inh 32 | PRMT1 inh conf inactive
O=C(OCCN1C(=O)c2cccc3c(N4CCOCC4)ccc(c23)C1=O)c1ccc(Cl)cc1	PRMT1 inh 29 | PRMT1 inh conf inactive
CN(C)CCN(C(=O)c1ccc(S(=O)(=O)N2CCc3ccccc32)cc1)c1nc2ccc(F)cc2s1	PRMT1 inh 50 | PRMT1 inh conf inactive
Cc1cc(SCC(=O)NN)c2cc(Br)ccc2n1	PRMT1 inh 64 | PRMT1 inh conf 60
CCCC(=O)NC(c1ccc(N(C)C)cc1)c1ccc2cccnc2c1O (centres undefined)	none
COc1cc(/C=C/C(=O)Nc2ccc(OC)c(S(=O)(=O)N3CCOCC3)c2)ccc1OC(F)F	none (no result: PME-1 primary, Fam108B counter)
Cc1cc(NS(=O)(=O)c2ccc(NC(=O)/C=C/c3ccc(C)o3)cc2)nc(C)n1	PRMT1 inh 55.1 | PRMT1 inh conf 54.2
O=C(N/N=C/C=C/c1ccco1)/C(=C/c1ccccc1)NC(=O)c1ccccc1	PRMT1 inh 30 | PRMT1 inh conf inactive
Oc1cc(O)c(CN2CCOCC2)cc1CN1CCOCC1	PRMT1 inh 29 (no result: PME-1 primary, Fam108B counter, PAD4 FP inh) | PRMT1 inh conf inactive
CC(C)N1C(=O)S/C(=C\c2ccc(-c3ccc(Cl)c(C(=O)O)c3)o2)C1=O	PRMT1 inh 52 | PRMT1 inh conf inactive
Cc1ccc(C(=O)CCS(=O)(=O)c2ccc(F)cc2)cc1	PRMT1 inh 28.8 | PRMT1 inh conf 26.5
COc1ccc2nc(C)cc(SCC(=O)N/N=C/c3c(OC)ccc4ccccc34)c2c1	none
O=C(NC1CCc2ccccc21)c1cc(-c2ccc(Cl)cc2)nc2ccccc12 (centres undefined)	none (no result: PME-1 primary, Fam108B counter, PAD4 FP inh, TCR CD3 inh)
CC1=C(C(=O)O)N2C(=O)C(NC(=O)c3nn(C)cc3[N+](=O)[O-])C2SC1 (centres undefined)	PRMT1 inh 33 | PRMT1 inh conf 44
Nc1ccc2c(c1)C(=O)c1ccccc1-2	none
O=[N+]([O-])c1c(Nc2ccccc2O)cc(Cl)c2nonc12	PRMT1 inh 60 (no result: PME-1 primary, Fam108B counter, PAD4 FP inh) | PRMT1 inh conf 53
CN(C)/C=C1/Sc2ccccc2C1=O	PRMT1 inh 57 | PRMT1 inh conf 29
O=C1/C(=C\c2cccnc2)Sc2ccccc21	PRMT1 inh 31 | PRMT1 inh conf inactive
Cn1c(=O)c(NC2CCCCC2)c2c3c(cccc31)C(=O)c1ccccc1-2	PRMT1 inh 77.2 (no result: PME-1 primary, Fam108B counter, PAD4 FP inh) | PRMT1 inh conf 40.5
CC(=O)c1sc2nsc(SCCN3CCCC3)c2c1N	PRMT1 inh 35 | PRMT1 inh conf inactive
CCN(CC)C(=O)CC[C@@H]1CC[C@]2(CCCN(Cc3ccc(Cl)cc3)C2)O1	none (no result: PME-1 primary, Fam108B counter, PAD4 FP inh, TCR CD3 inh)
Oc1ccc(N2CCN(c3ncnc4sc(-c5ccccc5)cc34)CC2)cc1	PRMT1 inh 32.4 (no result: PME-1 primary, Fam108B counter, PAD4 FP inh) | PRMT1 inh conf inactive
CCOC(=O)[C@@]12CCCC=C1N(CCc1ccc(Cl)cc1)C(=O)[C@H]2CC(=O)NCCc1ccccc1OC	none (no result: PME-1 primary, Fam108B counter, PAD4 FP inh, TCR CD3 inh)
Cc1cc(-c2csc(N)n2)c(C)n1C	PRMT1 inh 27 | PRMT1 inh conf inactive
CCCCCCCCN1C(=O)[C@@H](CC(=O)NCC2CCCCC2)C[C@@]2(C(=O)OC)C1=C[C@H](C(C)C)O[C@@H]2C1CC1	none (no result: PME-1 primary, Fam108B counter, PAD4 FP inh, TCR CD3 inh)
Cc1cc(O)ccc1C1(c2ccc(O)cc2C)OC(=O)c2ccccc21	none
COc1ccc(C2OC(=O)c3ccccc3S2)cc1 (centres undefined)	PRMT1 inh 38.2 | PRMT1 inh conf inactive
CCc1nnc(NC(=O)c2cc(-c3ccco3)nc3ccccc23)s1	PRMT1 inh 26 | PRMT1 inh conf inactive
CCCC[C@H]1C2CC(OC(=O)Nc3cccc(C(F)(F)F)c3)C(C2)[C@H]2CCCCN21 (some centres undefined)	none (no result: PME-1 primary, Fam108B counter, PAD4 FP inh, TCR CD3 inh)
NS(=O)(=O)c1ccc(NC(=O)CSC2=NC(=O)C(c3ccccc3)C(=O)N2)cc1 (centres undefined)	none
COC(=O)[C@]12C[C@H](CC(=O)NCCCCc3ccccc3)C(=O)N(CCc3ccc(OC)c(OC)c3)C1=C[C@H](C1CCCC1)O[C@@H]2C	none (no result: PME-1 primary, Fam108B counter, PAD4 FP inh, TCR CD3 inh)
COCCCNC(=S)N/N=C/c1ccc(OC)cc1	PRMT1 inh 29 | PRMT1 inh conf inactive
CC(C)(C)c1ccc(C(=O)CCCSC2=C(C#N)C(c3ccco3)C3=C(CCCC3=O)N2)cc1 (centres undefined)	none
CC1OC(CC(=O)O)CC2=C1C(=O)c1c(O)cccc1C2=O (centres undefined)	PRMT1 inh 95 (no result: PME-1 primary, Fam108B counter, PAD4 FP inh) | PRMT1 inh conf 46
COc1ccccc1NS(=O)(=O)c1cc([N+](=O)[O-])ccc1N/N=C/c1c(C)[nH]c2ccccc12	none
Cc1ccc(CNC(=O)c2c(-c3ccccc3)sc3ccccc23)o1	PRMT1 inh 39 (no result: PME-1 primary, Fam108B counter) | PRMT1 inh conf inactive
Cc1ccc(C2C(C(=O)c3ccco3)=C(O)C(=O)N2c2nnc(C)s2)cc1 (centres undefined)	PRMT1 inh 30 | PRMT1 inh conf inactive
CC(C)c1cc(C(C)C)c(S(=O)(=O)NCC(=O)N2CCN(c3ncccn3)CC2)c(C(C)C)c1	none (no result: PME-1 primary, Fam108B counter, PAD4 FP inh, TCR CD3 inh)
Fc1ccccc1-c1n[nH]c(=S)n1N=Cc1ccc(-c2ccccc2)cc1	none (no result: PME-1 primary, Fam108B counter, PAD4 FP inh, TCR CD3 inh)
CCCCC1=CC2=CC(=O)C(C)(OC(=O)CC)C(=O)C2=CO1 (centres undefined)	none
COC(=O)[C@]12C[C@H](CC(=O)NCC34CC5CC(CC(C5)C3)C4)C(=O)N(Cc3ccc(Cl)cc3Cl)C1=C[C@H](C(C)C)O[C@@H]2C1CC1	none (no result: PME-1 primary, Fam108B counter, PAD4 FP inh, TCR CD3 inh)
CCOc1ccc(-n2ccnc(SCC(=O)Nc3ccc(OC)cc3OC)c2=O)cc1	PRMT1 inh 26.8 | PRMT1 inh conf 26.9
O=C(CCN1CCc2ccccc2CC1)c1ccc2c(c1)OCCO2	PRMT1 inh 40 | PRMT1 inh conf 29

Source: PubChem
